Screening results deposited in PubChem BioAssay by several laboratories.
cardiac RTF act: cardiac RTF calcium sensitivity activators, primary screen, biochemical, IANBD-TnC fluorescence, EC20 calcium. Troponin I, cardiac muscle (Homo sapiens) + Troponin T, cardiac muscle (Homo sapiens) + …. IANBD-labeled TnC RTF fluorescence at EC20 calcium; 0% EC20 calcium, 100% full calcium. activation, % at 7.2 µM. 340,000 tested, 0.24% active. AID 493008, 2010;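 active = activation above the mean over all tested compounds plus 3 SD, cut at about 30% in these data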;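 also: rise in fluorescence read as greater calcium sensitivity of cardiac thin filaments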
RTF Ca sens inh: cardiac RTF calcium sensitivity inhibitors, primary screen, biochemical, IANBD-TnC fluorescence, EC70 calcium | 340,000 tested, 0.12% active | Troponin I, cardiac muscle (Homo sapiens) + Troponin T, cardiac muscle (Homo sapiens) + … | inhibition, % at 7.15 µM | AID 493244, 2011 | IANBD-labeled cardiac RTF, Ca2+ fluorescence;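 active = inhibition above the mean inhibition of all tested compounds plus 3 SD, cut at about 17% in these data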;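 also: assay run at fixed EC70 calcium of 1.6 mM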
C-LANA FP: inhibitors of KSHV C-LANA binding to DNA, primary screen, biochemical, fluorescence polarization, FAM-LBS DNA, MBP-C-LANA, single point | Kaposi's sarcoma herpesvirus LANA C-terminal domain (residues 932-1162) DNA binding | 340,000 tested, 0.078% active | AID 504423, 2011 | inhibition, % at 9 µM;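 active = highest replicate inhibition at or above 60% at 9 µM, even if other replicates fall short; inactive = all replicates below 60% inhibition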;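 also: 0% = neutral control wells and 100% = 4 µM acridine orange control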
eLon inh: inhibitors of E. coli Lon protease, primary screen, biochemical, fluorescence polarization | purified E. coli Lon protease | inhibition, % at 7.94 µM | 360,000 tested, 0.42% active | AID 602123, 2011; in the data active = inhibition above about 13%, passing the limit was not always enough;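 also: 0% = enzyme with probe and DMSO and 100% = no enzyme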
Keap1-Nrf2 PPI: Keap1-Nrf2 protein-protein interaction inhibitors, primary screen, biochemical, fluorescence polarization, single point; 340,000 tested, 0.15% active; Keap1 Kelch-Nrf2 peptide fluorescence polarization, 1536-well; inhibition, % at 9.4 µM; in the data active = inhibition above about 12%;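 also: human Keap1 Kelch domain with fluorescein labeled Nrf2 9mer peptide probe; 0% = neutral control wells and 100% = peptide positive control; higher means more block of Keap1 binding to Nrf2 peptide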
Target sequence (Q14145 whole entry, looked up, the tested form may be a part): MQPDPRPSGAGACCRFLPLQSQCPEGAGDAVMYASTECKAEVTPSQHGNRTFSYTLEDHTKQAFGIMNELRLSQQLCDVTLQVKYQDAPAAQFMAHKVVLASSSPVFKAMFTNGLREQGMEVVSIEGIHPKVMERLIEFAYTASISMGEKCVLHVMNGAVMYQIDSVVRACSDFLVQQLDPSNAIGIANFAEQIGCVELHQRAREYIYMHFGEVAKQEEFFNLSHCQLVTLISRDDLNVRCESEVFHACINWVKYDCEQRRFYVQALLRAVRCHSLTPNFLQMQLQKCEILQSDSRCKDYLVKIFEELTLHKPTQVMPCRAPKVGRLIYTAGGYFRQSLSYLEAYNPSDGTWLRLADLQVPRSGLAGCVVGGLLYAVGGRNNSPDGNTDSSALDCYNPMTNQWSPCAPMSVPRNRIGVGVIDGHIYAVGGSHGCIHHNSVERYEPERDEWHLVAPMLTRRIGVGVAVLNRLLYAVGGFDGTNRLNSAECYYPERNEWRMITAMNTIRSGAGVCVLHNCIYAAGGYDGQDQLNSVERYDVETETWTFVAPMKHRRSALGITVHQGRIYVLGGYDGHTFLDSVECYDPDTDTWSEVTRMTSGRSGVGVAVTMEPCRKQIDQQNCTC
RTF Ca inh conf: cardiac RTF calcium sensitivity inhibitors, confirmation, biochemical, fluorescence readout. 360 tested, 8% active. shares compounds with RTF Ca sens inh. AID 504635, 2011. inhibition, % at 7.15 µM. reconstituted cardiac thin filaments; in the data active = inhibition above about 18%
Active calls of the source: *; i = inactive; ? = inconclusive; nt = no result given. Rows were chosen to be rich in hits. Some 0.82% of all compounds tested hit in one or more screens of this group.

SMILES	cardiac RTF act	RTF Ca sens inh	C-LANA FP	eLon inh	Keap1-Nrf2 PPI	RTF Ca inh conf
CCOC(=O)C1(C)CCCN(C(=O)c2cccc3ccccc23)C1 (stereo unspecified)	nt	nt	nt	6	nt	nt
CCC(c1nnnn1-c1ccc2c(c1)OCCO2)N1CCN(C)CC1 (stereo unspecified)	nt	nt	nt	-6	nt	nt
C=CCN1C(=O)c2ccc(C(=O)OCC(=O)N3CCN(c4ccccc4)CC3)cc2C1=O	4	21*	0	-12	6	-3
COc1cccc(CNC(=O)[C@@H]2CCCN2C(=O)[C@@H]2CCCN2S(=O)(=O)c2ccc(OC)c(C)c2)c1	nt	nt	nt	5	nt	nt
COCCn1nnnc1C(c1cc2ccc(C)cc2[nH]c1=O)N(Cc1ccco1)Cc1cccs1 (stereo unspecified)	6	17*	1	-4	-8	-5
COCCOC(=O)/C(=C/c1ccc(OC(=O)c2ccccc2)cc1)C(C)=O	16	25*	-2	4	-10	3
CCOC(=O)C1=CCC(c2ccccc2C)N(S(=O)(=O)c2ccc(C)cc2)C1 (stereo unspecified)	nt	nt	nt	1	nt	nt
N#C/C(=C/c1ccc(N2CCOCC2)o1)C(=O)Nc1ccccc1	132*	-177	-10	i	-30	nt
COc1ccccc1Cc1c(-c2cccc(Cl)c2)nc2ccc(Br)cn12	nt	nt	nt	-41	nt	nt
CCN1C(=O)/C(=C/C=C2/SCCN2C)SC1=S	136*	-128	-1	-472	-7	nt
CCN(CC)C(=O)C1=C(C)N(Cc2ccc(OC)cc2)C(=O)C(CC(=O)NCc2cccs2)C1 (stereo unspecified)	nt	nt	nt	-1	nt	nt
O=C1NC(=S)S/C1=C/c1ccc(N2CCOCC2)o1	34*	-5	-14	-3	-16	nt
COc1cc(CCN(C(=O)c2cccc(S(C)(=O)=O)c2)C(CCc2ccccc2)c2nc3ccccc3[nH]2)cc(OC)c1 (stereo unspecified)	nt	nt	nt	-3	nt	nt
CC(=O)Nc1ccc2ccccc2c1	-8	24*	0	0	0	-2
CC1(C)CC(NCCN2CCN(C3=CC(=C(C#N)C#N)CC(C)(C)C3)CC2)=CC(=C(C#N)C#N)C1	9	-8	3	-4	-5	nt
O=C(O)c1ccc2c(c1)C(=O)/C(=C\c1ccco1)C2=O	-12	20*	70*	10	1	1
COc1ccc(-c2nc3c(Cl)cc(C(F)(F)F)cn3c2Cc2ccsc2)cc1OC	nt	nt	nt	4	nt	nt
CN(Cc1cnn(-c2ccc(F)cc2)c1)C(=O)[C@H]1O[C@@H](n2cnc3c(N)ncnc32)[C@H](O)[C@@H]1O	nt	nt	nt	0	nt	nt
Cc1ccc(Nc2nc(N)nc(CN3CCN(C)CC3)n2)cc1	-2	18*	0	4	3	-6
N=C1/C(=C\c2coc3ccccc3c2=O)C(=O)N=C2SC(c3ccncc3)=NN12	92*	-171	-24	-351	-62	nt
CCc1[nH]c(=O)[nH]c1C(C)S(=O)(=O)c1ccc(C)cc1 (stereo unspecified)	-3	-1	1	-7	-8	nt
CC1(C)CC(=O)C(Sc2ccccc2)=C(O)C1	2	56*	2	-8	-2	1
O=C(O[C@@H]1OC2COC(=O)c3cc(O)c(O)c(O)c3-c3c(cc(O)c(O)c3O)C(=O)O[C@@H]([C@H]1O)[C@@H]2O)c1cc(O)c(O)c(O)c1	-60	130*	121*	33*	nt	167*
CN(C)c1ncnc2c1ncn2[C@H]1CN(Cc2cccs2)C[C@@H](CO)O1	nt	nt	nt	-1	nt	nt
CN1/C(=C\C=C2/SC(=S)NC2=O)C(C)(C)c2ccccc21	344*	i	-59	i	-71	nt
SMILES	cardiac RTF act	RTF Ca sens inh	C-LANA FP	eLon inh	Keap1-Nrf2 PPI	RTF Ca inh conf
CN(C)CC[C@@H](c1ccc(Cl)cc1)c1ccccn1	2	17*	-2	-7	0	0
COc1ccc([C@H]2N[C@]3(CCCN(Cc4ccc(Br)cc4)C3=O)[C@H]3C(=O)N(C)C(=O)[C@@H]23)cc1	nt	nt	nt	-4	nt	nt
O=C(Nc1ccccc1OC(F)F)c1ccc(-n2cncn2)c([N+](=O)[O-])c1	5	87*	1	-6	-4	-5
Cc1ccccc1Cn1ccc(NC(=O)c2cnn3c2NC(c2ccccc2)CC3C(F)(F)F)n1 (stereo unspecified)	9	-3	0	22*	-7	nt
CN=c1scc(-c2cccs2)n1/N=C/c1ccccc1O	-5	17*	2	-5	1	-7
CC(=O)Nc1ccc(C(=O)N2CCCCC2c2cc(C(=O)NC(C)C)no2)cc1 (stereo unspecified)	nt	nt	nt	0	nt	nt
O=C(CSc1nnc(Cc2cc(=O)[nH]c(=O)[nH]2)n1-c1ccc(Cl)cc1)NCC1CCCO1 (stereo unspecified)	1	1	5	22*	?	nt
CC1=C(C(=O)N(C)C)CC(CC(=O)NCc2cccs2)C(=O)N1Cc1ccc(F)cc1 (stereo unspecified)	nt	nt	nt	4	nt	nt
Nc1nc(-c2ccccc2)c(N=Nc2cccc3ccccc23)s1	-2	-8	-5	-3	1	nt
CCOc1ccc(NS(=O)(=O)c2ccc3c(c2)N(C(C)=O)CCS3)cc1	0	77*	-1	-4	-6	-2
O=C1C2C3C=CC(C4CC34)C2C(=O)N1/N=C/c1ccc(-c2ccc(Cl)cc2[N+](=O)[O-])o1 (stereo unspecified)	5	-1	1	5	5	nt
O=c1c(O)cccc2cc(O)c(O)c(O)c12	-40	87*	82*	15	-5	51*
Nc1c(C(=O)c2ccc(Cl)cc2)sc2nsc(SCCN3CCOCC3)c12	33*	-21	0	-57	-7	nt
Cc1cccc(-n2c(C)cc(C=C3C(=O)c4ccccc4C3=O)c2C)c1	62*	-7	13	-11	4	nt
Cc1cc(/C=C2\SC(=S)NC2=O)cc(C)c1O	2	-11	-5	-99	-2	nt
O=C1C=CC2=C3c4cc(O)c(O)cc4CC3(O)COC2=C1O (stereo unspecified)	-29	37*	107*	12	-8	34*
O=C(CN1C(=O)c2ccccc2C1=O)c1ccccc1	2	-4	3	-4	-2	nt
COc1ccc(Cl)cc1NC(=O)C(C)N(C)Cc1ccc(C(F)(F)F)cc1 (stereo unspecified)	3	18*	1	-1	-2	-1
COc1ccc(NC(=O)Nc2cc(C)cc(C)c2)cn1	3	-10	15	29	5	nt
COCCNc1oc(/C=C/c2ccccc2OC)nc1S(=O)(=O)c1ccccc1	0	18*	-1	1	-3	8
COc1ccc(CCNC(=O)COC(=O)C23CC4CC(CC(Br)(C4)C2)C3)cc1	2	4	0	6	-2	nt
